Source: PubChem BioAssay (NCATS)
Inconclusive results are not listed. Calls of active or inactive are those of the source. Calls follow the shape of the dose curve; as a rule, active = well fitted curve in the direction sought with a large enough effect; inconclusive = small, poorly fitted or top-dose-only effect, or another doubt; inactive = no such curve, though single readings can be large; an effect the other way counts as inactive or inconclusive. Numbered stars: 1 amine (or outer) side, 2 acyl side, 3 side chain; on linkers, the order of the positions; unused ones are H or OH. Bridge positions count the residues as written; N and C are the ends. Square brackets hold non-standard residues; d marks the D form. Peptide text beside a SMILES is read from it. * marks the point of attachment. pTerphenylCO(4''-OnC5H11) = CCCCCOc1ccc(-c2ccc(-c3ccc(C(=O)*)cc3)cc2)cc1; Orn(4R-OH,5R-OH) = O=C([C@H](C[C@@H](O)[C@@H](O)N[*:3])N[*:1])[*:2]; hTyr(3S-OH,4S-OH) = N[C@H](C(=O)O)[C@H](O)[C@@H](O)c1ccc(O)cc1; Pro(3S-OH,4S-Me) = C[C@H]1CN[C@H](C(=O)O)[C@H]1O; Hyp = O=C(O)[C@@H]1C[C@@H](O)CN1

How the values were obtained:
[1] = molecular target: Cellular tumor antigen p53 (Homo sapiens) (UniProt P04637); test: Primary qHTS for small molecule compounds that upregulate eGFP-tagged delta133p53alpha (in N-terminal) cells. (AID 2060322); details: NCI-H358 eGFP-delta133p53alpha fluorescence, 24 h; activation: stronger effect = higher value;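 also: series mostly up to about 56 µM; 0% = DMSO vehicle and 100% = reference activator; nearly all actives have a fitted effect of over 75% in size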
Chain of Cellular tumor antigen p53 (Homo sapiens) (P04637 whole entry, looked up): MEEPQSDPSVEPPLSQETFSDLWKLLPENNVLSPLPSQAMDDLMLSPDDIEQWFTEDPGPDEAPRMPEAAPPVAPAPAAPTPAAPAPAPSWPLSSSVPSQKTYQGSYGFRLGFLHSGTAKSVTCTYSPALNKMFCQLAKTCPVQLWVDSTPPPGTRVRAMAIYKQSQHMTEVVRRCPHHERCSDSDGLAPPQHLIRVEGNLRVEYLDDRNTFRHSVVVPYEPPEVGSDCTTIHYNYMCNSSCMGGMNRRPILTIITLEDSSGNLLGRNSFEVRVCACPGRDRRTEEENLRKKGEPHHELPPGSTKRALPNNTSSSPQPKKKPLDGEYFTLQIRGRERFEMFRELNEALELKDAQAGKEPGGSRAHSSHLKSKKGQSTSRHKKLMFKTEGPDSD
Method in brief: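 NCI-H358 cells pre-induced 24 h with 10 ng/ml doxycycline to express N-terminal eGFP-delta133p53alpha, then dosed 24 h at 37C without doxycycline; fixed, Hoechst-stained, GFP intensity by laser scanning cytometry, normalized to DMSO (0%) and 57.5 uM 5-azacytidine (100%).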

[2] = molecular target: Aldehyde dehydrogenase, mitochondrial (Homo sapiens) (UniProt P05091); test: qHTS for Inhibitors of the Aldehyde Dehydrogenase Family (ALDH2) Primary screen (AID 2061308);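 also: plate controls were vehicle for no effect and reference inhibitor for full effect; nearly all actives have a fitted effect of over 55% in size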
[3] = molecular target: Retinaldehyde dehydrogenase 3 (Homo sapiens) (UniProt P47895); test: qHTS for Inhibitors of the Aldehyde Dehydrogenase Family (ALDH1A3) Validation screen (AID 2061312); also: % is scaled to controls: 0 for no effect and ±100 for the full control effect; nearly all actives have a fitted effect of over 45% in size
[4] = molecular target: Retinaldehyde dehydrogenase 3 (Homo sapiens) (UniProt P47895); test: qHTS for Inhibitors of the Aldehyde Dehydrogenase Family (ALDH1A3) Primary screen (AID 2061315);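 also: plate controls were DMSO vehicle for no effect and reference inhibitor for full effect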

O=C(OC(C(F)(F)F)C(F)(F)F)N1CCN(Cc2cccc(Oc3ccccc3)c2)CC1
inactive: activation [1] 1.43% | Potency [2] | Potency [3] | Potency [4]

COc1ccc(C2Sc3ccccc3N(CCN(C)C)C(=O)C2OC(C)=O)cc1 (stereo not drawn)
inactive: activation [1] -11.5% | Potency [2] | Potency [3] | Potency [4]

CC(=O)O[C@]1(C(C)=O)CC[C@H]2[C@@H]3C[C@H](C)C4=CC(=O)C=C[C@]4(C)[C@@]3(F)[C@@H](O)C[C@@]21C
inactive: activation [1] 1.91% | Potency [2] | Potency [3] | Potency [4]

CN(C)CCn1cc(-c2ccc(F)cc2)c(-n2cccc2)n1
inactive: activation [1] -10.5% | Potency [2] | Potency [3] | Potency [4]

COc1cc(Nc2nc3ccccc3nc2NS(=O)(=O)c2cccc(NC(=O)c3ccc(C)c(OC)c3)c2)cc(OC)c1
inactive: activation [1] 10% | Potency [2] | Potency [3] | Potency [4]

COc1ccccc1N1CCN(CC[C@@](C)(C(=O)C2CCCCC2)c2ccccc2)CC1
inactive: activation [1] 8.11% | Potency [2] | Potency [3] | Potency [4]

Nc1ncnc2c1c(-c1ccc(Oc3ccccc3)cc1)nn2[C@@H]1CCCNC1
inactive: activation [1] 20% | Potency [2] | Potency [3] | Potency [4]

Cc1cc(C)c(-n2cc(C)c3c(Cl)nc(C)nc32)c(C)c1
inactive: activation [1] -3.82% | Potency [2] | Potency [3] | Potency [4]

CC1=C(C(=O)Nc2cc(Cl)ccc2Cl)C(c2ccco2)C2=C(CCCC2=O)N1 (stereo not drawn)
inactive: activation [1] 17.7% | Potency [2] | Potency [3] | Potency [4]

COc1cccc(C(=O)N2CCN(C(=O)COc3cccc(C)c3)CC2)c1OC
inactive: activation [1] 4.77% | Potency [2] | Potency [3] | Potency [4]

FC(F)(F)c1ccccc1-c1cc(C(F)(F)F)c2nc(C3=NOC4(CCCCC4)C3)[nH]c2c1
inactive: activation [1] 15.3% | Potency [2] | Potency [3] | Potency [4]

NCc1c[nH]c(=S)n1C1CCc2c(F)cc(F)cc2C1 (stereo not drawn)
inactive: activation [1] -0.477% | Potency [2] | Potency [3] | Potency [4]

CC(C)(C)c1ccc(CNC(=S)NCc2ccc(NS(C)(=O)=O)c(F)c2)cc1
inactive: activation [1] -6.68% | Potency [2] | Potency [3] | Potency [4]

CCC(=O)N1CCOc2c(cc(-c3ccc(OC)c(OC)c3)cc2OC[C@H]2CCCN(C)C2)C1
inactive: activation [1] -0.477% | Potency [2] | Potency [3] | Potency [4]

OC1CCC(Nc2nc(-c3ccccc3)nc3[nH]ccc23)CC1 (stereo not drawn)
inactive: activation [1] -8.11% | Potency [2] | Potency [3] | Potency [4]

Nc1nc(CC(=O)Nc2ccc(CCNCC(O)c3ccccc3)cc2)cs1 (stereo not drawn)
inactive: activation [1] -11% | Potency [2] | Potency [3] | Potency [4]

C[C@@H]1C(=O)O[C@H]2CC34[C@H]5C[C@@H](C(C)(C)C)C36[C@@H](OC(=O)[C@@H]6O)OC4(C(=O)O5)[C@]21O (stereo partly drawn)
inactive: activation [1] -10% | Potency [2] | Potency [3] | Potency [4]

CC(C)S(=O)(=O)NC[C@H](C)c1ccc(-c2ccc(CCNS(C)(=O)=O)cc2)cc1
inactive: activation [1] -5.73% | Potency [2] | Potency [3] | Potency [4]

Cc1nc2cc(-c3cc(F)cc(C#N)c3)ccc2s1
inactive: activation [1] -1.91% | Potency [2] | Potency [3] | Potency [4]

O=C(Nc1ccc(S(=O)(=O)Nc2nccs2)cc1)C(c1ccccc1)c1ccccc1
inactive: activation [1] -2.86% | Potency [2] | Potency [3] | Potency [4]

COc1ccc(Cl)cc1[C@@]1(F)C(=O)Nc2cc(C(F)(F)F)ccc21
inactive: activation [1] 24.8% | Potency [2] | Potency [3] | Potency [4]

CCCCCOc1ccc(-c2ccc(-c3ccc(C(=O)N[C@H]4C[C@@H](O)[C@@H](O)NC(=O)[C@@H]5[C@@H](O)[C@@H](C)CN5C(=O)[C@H]([C@@H](C)O)NC(=O)[C@H]([C@H](O)[C@@H](O)c5ccc(O)cc5)NC(=O)[C@@H]5C[C@@H](O)CN5C(=O)[C@H]([C@@H](C)O)NC4=O)cc3)cc2)cc1 ({pTerphenylCO(4''-OnC5H11)}-[Orn(4R-OH,5R-OH)]T[Hyp][hTyr(3S-OH,4S-OH)]T[Pro(3S-OH,4S-Me)]; lactam 1-C)
inactive: activation [1] 22.9% | Potency [2] | Potency [3] | Potency [4]

Cc1cc(-c2nncc3c(C(C)(C)C)c(OCc4ncnn4C)nn23)no1
inactive: activation [1] 6.68% | Potency [2] | Potency [3] | Potency [4]

O=C(NCCN1CCN(c2cccc3c2OCCO3)CC1)c1ccc(F)cc1
inactive: activation [1] -9.07% | Potency [2] | Potency [3] | Potency [4]

CN(C)CCC[C@]1(c2ccc(F)cc2)OCc2cc(C#N)ccc21
inactive: activation [1] 0.477% | Potency [2] | Potency [3] | Potency [4]

CCC1(O)CC2c3cc(OC)c(OC)cc3CCN2CC1CC(C)C (stereo not drawn)
inactive: activation [1] 3.82% | Potency [2] | Potency [3] | Potency [4]

CN[C@@H]1[C@@H](O)[C@@H](O[C@@H]2[C@@H](O)[C@H](O[C@H]3O[C@H](CN)[C@@H](O)[C@H](O)[C@H]3O)[C@@H](N)C[C@H]2NC(=O)[C@@H](O)CN)OC[C@]1(C)O
inactive: activation [1] -2.86% | Potency [2] | Potency [3] | Potency [4]
